Screening results (PubChem BioAssay)
FBW7 act: FBW7 E3 ligase activators, primary screen, biochemical, AlphaScreen, human. F-box/WD repeat-containing protein 7 (Homo sapiens), Q969H0. AlphaScreen FBW7–phospho-cyclin E peptide binding, activator screen. normalized activity (activation), % at 26.1 µM. 650,000 compounds, 0.13% hits; in the data active = normalized activity above about 1.9%;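 also: purified mutant Fbw7 with reduced substrate affinity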
Target sequence (Q969H0 whole entry, looked up): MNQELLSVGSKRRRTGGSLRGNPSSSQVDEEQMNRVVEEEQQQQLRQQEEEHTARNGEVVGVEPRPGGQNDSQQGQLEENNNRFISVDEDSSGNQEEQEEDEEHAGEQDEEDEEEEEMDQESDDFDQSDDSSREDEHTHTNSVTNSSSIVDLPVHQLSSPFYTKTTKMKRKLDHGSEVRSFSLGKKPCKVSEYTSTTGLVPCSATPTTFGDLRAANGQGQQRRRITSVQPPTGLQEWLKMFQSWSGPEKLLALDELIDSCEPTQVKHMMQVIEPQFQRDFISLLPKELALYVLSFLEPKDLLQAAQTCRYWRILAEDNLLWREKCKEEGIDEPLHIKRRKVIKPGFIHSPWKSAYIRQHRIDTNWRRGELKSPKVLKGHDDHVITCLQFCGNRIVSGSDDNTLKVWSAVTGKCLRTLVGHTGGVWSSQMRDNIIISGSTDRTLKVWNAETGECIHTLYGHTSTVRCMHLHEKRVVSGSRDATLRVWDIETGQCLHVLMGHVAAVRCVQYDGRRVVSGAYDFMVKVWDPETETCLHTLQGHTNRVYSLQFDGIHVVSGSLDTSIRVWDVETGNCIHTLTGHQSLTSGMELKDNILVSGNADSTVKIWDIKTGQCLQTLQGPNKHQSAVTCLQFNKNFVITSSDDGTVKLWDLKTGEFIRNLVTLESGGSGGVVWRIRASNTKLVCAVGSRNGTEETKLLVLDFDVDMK
TEAD-YAP inh: TEAD-YAP interaction inhibition, primary screen, TEAD-YAP interaction inhibitor project, luminescence, HEK-TIYL cells; TEAD-Gal4/YAP UAS-luciferase luminescence; inhibition, % at 9.12 µM; 640,000 compounds, 1.4% hits; AID 1259422, 2018; in the data active = inhibition above about 32%;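 also: 0% = median of test compound wells and 100% = reference inhibitor wells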
GPR151 activ: activators of human GPR151, primary screen, cell-based, PathHunter beta-arrestin, luminescence; G-protein coupled receptor 151 (Homo sapiens), Q8TDV0; PathHunter beta-arrestin GPR151 cells; activation, % at 11.2 µM; 650,000 compounds, 1% hits; AID 1508602, 2020; in the data active = activation above about 4.9%;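 also: 0% = median of compound wells and 100% = cells with positive control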
MITF primary: MITF inhibitors, primary screen, biochemical, AlphaScreen, human. Microphthalmia-associated transcription factor (Homo sapiens), O75030. AlphaScreen MITF homodimerization, bead proximity signal. inhibition, % at 2.6 µM. AID 1259374, 2018. 650,000 compounds, 0.91% hits; in the data active = inhibition above about 50%;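 also: 0% = vehicle wells with protein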
GPR151 conf act: GPR151 activators, triplicate retest, confirmation, cell-based, PathHunter beta-arrestin, luminescence; shares compounds with GPR151 activ; GPR151 PathHunter beta-arrestin cells, 90 min; % of EA-reagent control over plate median; activation, % at 11.2 µM; 6,700 tested, under 10 active; AID 1508609, 2020;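 active = mean percent activation across replicates above the confirmation screen cutoff of 4.91%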
GPR119 ag: GPR119 activators in beta-arrestin cells, counter-screen for GPR151 activator project, cell-based, PathHunter beta-arrestin, luminescence, triplicate; shares compounds with GPR151 activ; 90 min; 0 = compound-well median, 100 = enzyme-acceptor control; activation, % at 11.2 µM; 6,700 compounds, 0.3% hits; AID 1508611, 2020;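 active = mean percent activation in the counterscreen above 29.09%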;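 also: counterscreen on off-target GPR119 to flag nonselective hits from the GPR151 activator screen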
Numbers without * were called inactive; nt = no result given; ! = not active in a repeat. An excerpt weighted towards active compounds, which were near 3.5% of everything screened.

SMILES	FBW7 act	TEAD-YAP inh	GPR151 activ	MITF primary	GPR151 conf act	GPR119 ag
C=CCOc1ccccc1CNc1cccc(C(=O)O)c1	0	2	-2	17	nt	nt
CC1(C)CC(=O)C2=C(C1)Nc1cc(C(=O)c3ccccc3)ccc1N1C(=O)c3ccccc3C21 (stereo not given)	0	17	5.1*	2	1	9
COc1ccc2c(c1)O/C(=C\c1ccc(OS(C)(=O)=O)c(OC)c1)C2=O	0	1	0	-2	nt	nt
COc1ccc(CCN2C(=O)CC(C(=O)Nc3ccc(Cl)cc3)SC2=Nc2ccc(F)cc2)cc1OC (stereo not given)	0	-4	5.4*	13	0	7
O=C(Nc1ccc2ccccc2c1)c1ccc(Cl)cc1	0	-49	5.2*	3	0	-8
COc1ccc(OC)c(-c2nc(C(N)=O)c3[nH]c(=O)n(-c4ccc(C)cc4)c3n2)c1	0	5	0	15	nt	nt
COC(=O)c1ccc(Nc2nc(C)c([N+](=O)[O-])c(Nc3ccc(C(=O)OC)cc3)n2)cc1	0	3	13*	9	0	5
CSc1cccc(NC(=O)CN(c2ccc(F)c(Cl)c2)S(C)(=O)=O)c1	0	4	8.5*	-10	0	4
Cc1nonc1CN(C)C(=O)C1CC12CCN(C(=O)c1ccccc1C(F)(F)F)CC2 (stereo not given)	0	-14	5.3*	4	0	11
COc1ccccc1NC(=O)CN(c1ccccc1OC)S(C)(=O)=O	0	5	-1	0	nt	nt
COc1cc2c(cc1/C=C1/C(C)=C(C#N)c3nc(N)c(C#N)c(C)c31)OCO2	0	-6	1	-16	nt	nt
O=C(CSc1nc2ccccc2[nH]1)Nc1cccc(Cl)c1	0	-7	5.1*	4	0	-2
COc1ccc(-n2nc(C(=O)NCC(=O)N3CCCC3)c3ccccc3c2=O)cc1	0	-2	0	7	nt	nt
CCOc1ccccc1CN1CCN(S(=O)(=O)c2ccccc2[N+](=O)[O-])CC1	0	-9	5.7*	37	0	11
CCC(C)n1c(=N)c(C(=O)NC2CCCCC2)cc2c(=O)n3cccc(C)c3nc21 (stereo not given)	0	5	5.2*	6	0	-6
CC1=C(C(=O)OC2CCCCCCC2)C(c2ccccc2[N+](=O)[O-])CC(=O)N1 (stereo not given)	0	-1	5.3*	5	0	14
COc1ccc(NC(=O)n2cc(C)cn2)cc1OC	0	-1	5.2*	16	0	-10
CC(=O)O[C@H]1CC[C@@]2(C)C(C[C@@H](OC(C)=O)[C@@]3(C)C4=CC(=O)O[C@@H](c5ccoc5)[C@]4(C)CCC23)C1(C)C (stereo not given in full)	0	0	6.5*!	17	0	4
CC(C)N(CCNc1nc(Nc2ccccn2)nc2c1ncn2C1CCCCC1)C(C)C	0	16	6.4*	2	0	-13
Cc1nn2c(N)cc(-c3ccccc3)nc2c1-c1ccc(Cl)cc1	0	2	-1	-22	nt	nt
CN(Cc1ccccc1)C(=O)c1cc(-c2ccccc2O)no1	0	-11	-1	7	nt	nt
Cc1cc(NCCOc2ccccc2)nc(N2CCN(Cc3ccc4c(c3)OCO4)CC2)n1	0	8	6.0*	6	2	3
NC(=O)c1ccc(NC(=O)CN2CCc3ccccc3C2)cc1	0	-6	0	3	nt	nt
O=C(O)c1cccc(NCc2cccc3ccccc23)c1	0	-19	11*	10	0	3
CCn1c(O)c(/C=C2\C=Nc3ccc(Br)cc32)sc1=O	0	-9	1	15	nt	nt
SMILES	FBW7 act	TEAD-YAP inh	GPR151 activ	MITF primary	GPR151 conf act	GPR119 ag
COCCn1c(SCc2cccc(Cl)c2)nc2c([nH]c3ccccc32)c1=O	0	-1	11*	1	-1	-2
CCOc1cc(C2C(C(=O)OC)=CN(CCOC)C=C2C(=O)OC)cc([N+](=O)[O-])c1O	0	4	6.0*	6	1	-1
CCOc1ccc(Oc2nc(N(C)C)nc(N(C)C)n2)nn1	0	3	1	-3	nt	nt
O=S(=O)(NCc1ccccc1)c1cccc(S(=O)(=O)c2ccccc2)c1	0	-2	3	-10	nt	nt
CCOc1ccc(/C=C2\SC(=S)N(C(CC)C(=O)O)C2=O)cc1 (stereo not given)	0	-6	6.0*	-10	0	6
Cn1cc(I)c(C(=O)NNC(=S)NCC2CCCO2)n1 (stereo not given)	-1	-5	1	-13	nt	nt
CC(=O)Nc1ccc(S(=O)(=O)N(C)Cc2ccccc2)cc1	0	0	1	-11	nt	nt
O=[N+]([O-])c1cc(C(F)(F)F)ccc1Sc1nnnn1-c1ccccc1	0	2	0	2	nt	nt
CC(=O)c1ccccc1Oc1ncnc2sc(C)c(C)c12	0	-3	-2	5	nt	nt
O=C(/C=C\c1ccc([N+](=O)[O-])cc1)Nc1nnc(-c2cccs2)o1	0	-5	6.7*	-5	-1	1
COc1ccc(CNC(=O)c2cccc(C)c2)cc1	0	-27	-1	7	nt	nt
COc1ccc(C(=O)CSc2nnc(-c3cccs3)o2)c(OC)c1	0	4	0	0	nt	nt
CCOP(C)(=O)C1(C#N)CC1 (stereo not given)	0	1	-1	7	nt	nt
COc1ccc(OC)c(Cc2nnc(CCC(=O)NCc3nc4ccccc4s3)o2)c1	0	-9	6.3*	-6	1	12
COc1cc(Nc2nc(Nc3ccccc3)c3ncn(-c4ccccc4)c3n2)cc(OC)c1OC	0	-35	2	7	nt	nt
Nc1ccc2nc(/C=C/c3nc4ccc(N)cc4[nH]3)[nH]c2c1	0	16	2	20	nt	nt
C[N+](C)(C)C/C=C1/COCO1	0	2	14*	11	-1	-8
O=C(Nc1noc2ccccc12)c1cccc(F)c1	0	-17	-4	-4	nt	nt
Cc1noc(-c2ccc(NC(=O)Cc3ccccc3)cc2)n1	0	-27	-2	-6	nt	nt
Cc1cccc(C(=O)NNC(=O)C2CCCO2)c1 (stereo not given)	0	-3	7.3*	-2	0	0
N#Cc1ccccc1OCC(=O)Nc1c(F)cccc1F	0	-44	-1	-18	nt	nt
O=C(CN1C(=O)c2ccccc2C1=O)OCc1ccc(C(=O)c2ccccc2)cc1	0	-2	4	-13	nt	nt
CCN(CC)S(=O)(=O)c1ccc(NC(=O)CCc2ccccc2)cc1	0	4	2	1	nt	nt
CCOc1ccc(NC(=O)C2CCN(c3nn4c(=O)cc(C)nc4s3)CC2)cc1	0	-3	-1	-13	nt	nt
